# Assay outcomes from PubChem BioAssay.
# Compounds with a hit are over-represented: about 22% of the library has one in this group of screens.
# CYP2C9 act = human CYP2C9 activators, primary screen, biochemical, luminescence | hit rate 1.4% among 96,000 | activation factor at 5 µM | recombinant CYP2C9, luciferin-H conversion; hits give high values; factor 1 = untreated enzyme, 0 = blocked | AID 1024, 2008;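 active means activation factor of 2 or more for CYP2C9 at a 5 µM dose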;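 further: 0 = sulfaphenazole-blocked wells and 1 = vehicle-only wells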
# Target sequence (P11712 whole entry, looked up): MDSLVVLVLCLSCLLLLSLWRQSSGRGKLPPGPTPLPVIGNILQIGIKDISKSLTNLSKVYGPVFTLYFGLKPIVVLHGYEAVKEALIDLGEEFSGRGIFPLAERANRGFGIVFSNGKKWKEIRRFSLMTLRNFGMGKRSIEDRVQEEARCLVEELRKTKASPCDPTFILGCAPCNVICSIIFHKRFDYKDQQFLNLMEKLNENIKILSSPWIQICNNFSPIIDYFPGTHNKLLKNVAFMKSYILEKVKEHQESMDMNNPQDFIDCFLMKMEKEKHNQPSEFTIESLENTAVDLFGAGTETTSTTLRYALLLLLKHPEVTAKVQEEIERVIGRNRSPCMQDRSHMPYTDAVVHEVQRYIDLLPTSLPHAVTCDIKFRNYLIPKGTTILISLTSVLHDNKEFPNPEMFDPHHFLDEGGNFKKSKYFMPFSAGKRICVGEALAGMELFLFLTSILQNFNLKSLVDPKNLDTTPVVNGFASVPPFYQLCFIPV
# Measles CPE = compounds protecting cells from measles virus cytopathic effect, primary screen, measles RdRp inhibitor project, single point, MLSMR library, absorbance; Measles virus-infected cells, CPE protection; protection (pct of control), % at 4 µM; hit rate 1.5% among 140,000; AID 841, 2007; in the data active means protection mostly above about 24%, no sharp cut-off; inactive means mostly below about 26%
# CYP2C9 inh = blockers of cytochrome P450 2C9 activity – biochemical, luminescence, ADME assay, primary screen; P11712; CYP2C9 Supersomes, luciferin-H conversion; inhibition, % at 5 µM; hit rate 20% among 96,000; AID 777, 2007;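 active means blocking of liver enzyme CYP2C9 beyond about 50% at 5 µM, limit read from the data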
# CYP2C19 activ = human CYP2C19 activators, primary screen, biochemical, luminescence; Cytochrome P450 2C19 (Homo sapiens), P33261; recombinant CYP2C19, luciferin-H EGE luminescence; hits give high values; 0 = fully inhibited enzyme, 1 = untreated enzyme; activation factor at 5 µM; 96,000 tested, under 10 active;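 active means activation factor of at least 2 at 5 µM in the primary screen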;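 further: 0 = wells with 2.5 mM tranylcypromine and 1 = vehicle-only wells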
# CYP2C19 inhib = blockers of cytochrome P450 2C19 activity – biochemical, luminescence, ADME assay, primary screen; P33261; CYP2C19 Supersomes, luciferin-H EGE luminescence, 30 min; inhibition, % at 5 µM; hit rate 21% among 96,000;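 active means CYP2C19 inhibition above a set limit at 5 µM in the primary screen, cut at about 50% in these data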;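 further: plate controls were negative control wells for no effect and 2.5 mM tranylcypromine positive control for full effect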
# An asterisk follows results filed as active; . = no result shown.
SMILES,CYP2C9 act,Measles CPE,CYP2C9 inh,CYP2C19 activ,CYP2C19 inhib
CC(C)(C)NS(=O)(=O)c1ccc(NS(=O)(=O)c2ccc(F)cc2)cc1,0.1,4,93*,0.6,38
C/C(=C\C(=O)c1ccccc1)NNc1nc2ccccc2s1,0.6,10,42,0.4,61*
O=C1c2ccccc2NC(c2cccc(F)c2)N1Cc1ccco1 (configuration not stated),0,9,96*,0.1,92*
COc1ccc(Cl)cc1NC(=O)CSc1nnc(-c2ccncc2)n1CC1CCCO1 (configuration not stated),0.5,3,49,0.4,60*
Cc1ccc(SC(C)C(=O)Nc2cccc(N(C)S(C)(=O)=O)c2)cc1 (configuration not stated),0.2,33*,83*,0.4,61*
CCn1c(=O)n(CC)c2cc(S(=O)(=O)Nc3ccccc3C)c(C)cc21,0.2,6,76*,0.3,72*
O=C(Nc1nnc(SCc2ccccc2Cl)s1)C1COc2ccccc2O1 (configuration not stated),0.5,19,55*,0.9,10
CCN(CC)C(=O)CSc1nc(N)c(C(=O)Nc2ccc(OC)cc2)s1,.,5,.,.,.
CCOC(=O)C1CCN(C(=O)CN(Cc2ccccc2)S(C)(=O)=O)CC1,1,4,-3,1,-2
COC(=O)c1ccc(N2C(=O)CC(Sc3n[nH]c(C)n3)C2=O)cc1 (configuration not stated),1,13,5,0.9,8
CCOC(=O)N1CCN(S(=O)(=O)c2ccc(F)c(C(=O)Nc3cc(C)cc(C)c3)c2)CC1,1,3,3,1,2
O=C(c1ccc2c(c1)OCCO2)C1CCN(C(=O)c2ccc(F)cc2)CC1,0.5,3,50*,0.3,72*
Cn1cccc1Cc1nnc(SCC(=O)Nc2ccc3c(c2)OCCO3)n1-c1ccc(F)cc1,0.7,9,30,0.8,18
COc1ccc(N2C(=O)C3CCCN3C2c2cccc(F)c2)cc1Cl (configuration not stated),0.9,1,8,0.9,8
Cn1c(=O)c(Cc2ccccc2)c(O)c2ccccc21,0.5,8,50,0.3,71*
CC(=O)OCCN(Cc1ccccc1)Cc1ccc2c(c1)OCO2,0.2,3,84*,0,99*
O=C(NCC(c1ccc(F)cc1)N1CCOCC1)c1ccc(Br)o1 (configuration not stated),0.8,7,24,0.4,61*
CCCCCCC1C(C#N)=C(N)OC2=C1C(=O)CC(C)(C)C2 (configuration not stated),.,13,.,.,.
O=C(Cc1cccc2ccccc12)N/N=C/c1ccc(Sc2nc3ccccc3s2)o1,0.2,17,76*,0.8,16
CC(OC(=O)CCc1nc2ccccc2[nH]c1=O)C(=O)c1ccccc1 (configuration not stated),0.3,5,67*,0,96*
N#CC(=C1CCCC1)c1nc(-c2ccccc2)cs1,1.1,6,-11,0.8,17
COc1ccc(/C=N/NC(=O)c2csc(-n3nc(C)cc3C(F)(F)F)n2)cc1,0.7,13,32,0.8,23
c1ccc(OCCCn2nnc(-c3cccnc3)n2)cc1,0.5,3,45,0.5,51*
O=C1[C@@H]2[C@@H]3C[C@@H]([C@H]4ON=C(c5ccc(OCc6ccccc6)cc5)[C@@H]34)[C@@H]2C(=O)N1c1ccc2c(c1)OCO2,.,6,.,.,.
CS(=O)(=O)c1cccc(C(=O)Oc2ccccc2)c1,1,3,-2,0.9,8
SMILES,CYP2C9 act,Measles CPE,CYP2C9 inh,CYP2C19 activ,CYP2C19 inhib
Cc1cc(C(=O)NCCCn2ccnc2)sc1-c1ccccc1,0.1,34,89*,0,97*
CCOC(=O)c1ccc(NC(=O)Nc2c(C)nn(C)c2C)cc1,0.9,15,7,1,4
O=C(C1CCCCC1)N(Cc1nc2sc3c(c2c(=O)[nH]1)CCCC3)Cc1cccs1,0.4,9,62*,0.7,30
COCCN1CCc2c(C)nc3c(-c4ccc(OC)c(OC)c4)cnn3c21,0.7,6,29,0.9,14
Cc1ccc2c(Cl)cc(Cl)c(OCC(=O)NCc3ccco3)c2n1,1.2,16,-21,0.9,13
CN(Cc1ccccc1)C(=O)c1cccc(NC(=O)c2ccco2)c1,3.1*,14,-212,0.6,38
Cc1ccc(/C=C/C(=O)c2c(C)cc(C)[nH]c2=O)cc1,1.4,29,-44,0.1,89*
CC1=C(C(=O)Nc2ccc(C)cc2C)C(c2ccc(C)o2)NC(=S)N1 (configuration not stated),.,15,.,.,.
O=C(NNC(=O)c1ccccc1Br)c1cccc(Cl)c1,3.1*,2,-206,0.9,8
COc1ccc(NC(=O)CCCC(=O)OCC(F)(F)C(F)F)cc1,0.9,.,9,0.6,41
COc1ccc(/C=C/C(=O)O)cc1OC,.,4,.,.,.
Cc1cc(C)c2c(n1)nn1c(NCCCn3ccnc3)cc(C)nc21,0,.,96*,0.3,69*
O=C(CSc1nnnn1-c1ccc(O)cc1)Nc1cccc(S(=O)(=O)N2CCCC2)c1,0.6,7,38,0.1,93*
CCCN(CCC)S(=O)(=O)c1ccc(NC(=O)c2cc(C(=O)OC)cc([N+](=O)[O-])c2)cc1,1,3,-2,0.8,18
O=C(NC1CCCCCC1)C1CCC(CNS(=O)(=O)c2ccc(Br)s2)CC1 (configuration not stated),.,3,.,.,.
Cc1cccc(N(CC(=O)NCCSc2nc3ccccc3s2)S(=O)(=O)c2ccccc2)c1,.,13,.,.,.
Cc1c(Cl)cnc(NC(=O)COC(=O)C(NC(=O)c2ccco2)C(C)C)c1Cl (configuration not stated),0.5,2,50,0.2,77*
Cc1ccnc(NC(=O)C2CCCN(S(=O)(=O)c3cnc[nH]3)C2)c1 (configuration not stated),0.4,14,58*,0.6,44
O=C(O)CC(Cc1ccccc1)c1ccc2c(c1)OCO2 (configuration not stated),0.9,27,11,0.8,18
Cc1cccc(CC(=O)Nc2cc(C)c3c(=O)oc4ccccc4c3n2)c1,0.9,8,11,1,-2
COC(=O)C1=C(C)N(CCC2=CCCCC2)C(=O)C1,0.6,6,44,0,98*
CC(=O)Oc1ccc(/C=c2\sc3ncnn3c2=O)cc1,1,4,-3,1.1,-5
COc1cc(CCC(=O)OCC(=O)Nc2ccccc2C(C)C)cc(OC)c1OC,.,19,.,.,.
Cc1c(Cc2ccccc2)c(=O)oc2cc(OC(=O)c3ccccc3)ccc12,0.6,8,40,0.4,60*
NS(=O)(=O)c1cccc2cccnc12,1.5,6,-45,0.9,10
NC(=O)c1nn(-c2ccccc2)nc1NC(=O)CSc1nnnn1-c1ccc(Cl)cc1,.,7,.,.,.
COc1ccc(C(=O)Nc2ccc3oc(Cc4ccc(Cl)cc4)nc3c2)cc1OC,0.8,20,21,0.9,10
COC(=O)c1cc(Br)c(=O)n(CCc2ccc(O)cc2)c1,0.9,10,10,0.5,52*
